Inconclusive results are not listed. The source made the active and inactive calls. Calls come from the whole dose curve; as a rule, active = well fitted curve in the direction sought with a large enough effect; inconclusive = small, poorly fitted or top-dose-only effect, or another doubt; inactive = no such curve, though single readings can be large; an effect the other way counts as inactive or inconclusive.
Columns and labels:
[1] = qHTS assay for measurement of the activity of small molecule inhibitors on Zika virus induced Caspase-3 activity in human iPSC derived neural progenitor cells (hNPCs) (AID 1224857); note: nearly all actives have a fitted effect of over 65% in size
How it was run: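 Values are percent inhibition of virus-induced caspase-3/7 signal, scaled between uninfected cells and ZIKV-infected cells. Infection used 2 FFU/cell for 6 h after 1 h compound exposure.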

[2] = qHTS assay for measurement of the activity of small molecule inhibitors on Zika virus induced Caspase-3 activity in human astrocytoma cells (AID 1224859)
How it was run: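 Compound added 1 h pre-infection; ZIKV 2 FFU/cell on SNB-19 cells, 6 h, 37 C/5% CO2. Caspase-Glo 3/7 luminescence; values as % inhibition of ZIKV-induced caspase activity.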

[3] = qHTS assay to identify small molecule inhibitors of chordoma cells - UCH-1 (AID 1259355); note: nearly all actives have a fitted effect of over 55% in size
How it was run: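 Screening used approved and investigational drugs in 15-point titration against 800 seeded cells per well. A fixed combination of auranofin with camptothecin, doxorubicin, rubitecan and topotecan followed compound addition, and growth was scored by CellTiter-Glo after 48hr.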

[4] = qHTS assay to identify small molecule inhibitors of chordoma cells - UCH-2 (AID 1259356); note: series mostly up to about 46 µM
[5] = P-glycoprotein substrates identified in KB-8-5-11 adenocarcinoma cell line, qHTS therapeutic library screen (AID 1346987); note: series mostly up to about 44 µM; nearly all actives have a fitted effect of over 65% in size
How it was run: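 In this qHTS, P-gp-rich KB-8-5-11 cells received library compounds across a concentration range. Viability was quantified by luminescence after 72 h at 37 degree C.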

Measured: Potency

NC(=O)n1c(O)c(C(=O)c2cccs2)c2cc(Cl)ccc21
inactive: [1] | [2] | [3] | [4] | [5]

CCCCCCCCCCCCSCCOCCO
inactive: [1] | [2] | [3] | [4] | [5]

O=S(c1cc(Cl)cc(Cl)c1O)c1cc(Cl)cc(Cl)c1O
inactive: [1] | [2] | [3] | [4] | [5]

O=[N+]([O-])c1cccc(S(=O)(=O)NCCNS(=O)(=O)c2cccc([N+](=O)[O-])c2)c1
inactive: [1] | [2] | [3] | [4] | [5]

C=C[C@H]1CN2CC[C@H]1C[C@@H]2[C@@H](O)c1ccnc2ccc(OC)cc12
inactive: [1] | [2] | [3] | [4] | [5]

O=C(NCCc1c[nH]c2ccccc12)c1cccnc1
inactive: [1] | [2] | [3] | [4] | [5]

COc1cc(C)nc(-n2nc(C)cc2OC)n1
inactive: [1] | [2] | [3] | [4] | [5]

C[C@@H](O)[C@H]1C(=O)N2C(C(=O)O)=C(S[C@@H]3CN[C@H](CNS(N)(=O)=O)C3)[C@H](C)[C@H]12
inactive: [1] | [2] | [3] | [4] | [5]

OC[C@H]1O[C@@H](Oc2ccc(O)cc2)[C@H](O)[C@@H](O)[C@@H]1O
inactive: [1] | [2] | [3] | [4] | [5]

CC(C)NCC(O)c1ccc2ccccc2c1 (stereo not given)
inactive: [1] | [2] | [3] | [4] | [5]

CCNC(=O)NCc1cccc(Cl)c1
inactive: [1] | [2] | [3] | [4] | [5]

From PubChem BioAssay (NCATS)
